Hit rate of the full screen: of about 5,500 compounds, about 2,000 (36%) were called active. Inconclusive results (about 18%) are left out. Cut-off read from the data, not from the text of the source: active = normalized growth mostly below about 0.91 (no sharp cut-off); inconclusive = no clear call, values can overlap the other calls; inactive = mostly above about 0.92. The list shows a part of the results.
Assay: chemical genetic growth profiling, strain panel (AID 1159580);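 note: tested at 20 µM; growth read once vehicle control cultures reached saturation at 30 °C; 1 = growth at the plate median or of vehicle wells; lower values mean less growth of the strain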
Conditions: growth OD

Measured: normalized growth

C=CCC1(C(C)CCC)C(=O)N=C(S)NC1=O (configuration not stated)
inactive: S. cerevisiae deletion strains, locus YJR075W, strain HOC1, active compounds read low 1.04 | S. cerevisiae deletion strains, locus YKL009W, strain mrt4, active compounds read low 0.963 | S. cerevisiae deletion strains, locus YKL068W, active compounds read low 0.969 | S. cerevisiae deletion strains, locus YKL085W, strain MDH1 (second series), active compounds read low 0.983 | S. cerevisiae deletion strains, locus YKL085W, strain MDH1, active compounds read low 0.983 | S. cerevisiae deletion strains, locus YKL160W, strain elf1, active compounds read low 0.972 | S. cerevisiae deletion strains, locus YKL190W, strain CNB1, active compounds read low 0.992 | S. cerevisiae deletion strains, locus YKR001C, strain vps1, active compounds read low 0.993 | S. cerevisiae deletion strains, locus YKR026C, strain gcn3, active compounds read low 0.925 | S. cerevisiae deletion strains, locus YKR091W, strain srl3, active compounds read low 0.978 | S. cerevisiae deletion strains, locus YLL001W, strain dnm1, active compounds read low 0.942 | S. cerevisiae deletion strains, locus YLL026W, active compounds read low 0.994 | S. cerevisiae deletion strains, locus YLL041C, strain sdh2, active compounds read low 0.974 | S. cerevisiae deletion strains, locus YLR027C, strain aat2, active compounds read low 0.979 | S. cerevisiae deletion strains, locus YLR039C, strain RIC1, active compounds read low 0.891 | S. cerevisiae deletion strains, locus YLR058C, strain SHM2, active compounds read low 0.988 | S. cerevisiae deletion strains, locus YLR102C, strain apc9, active compounds read low 0.966 | S. cerevisiae deletion strains, locus YLR113W, strain HOG1, active compounds read low 0.977 | S. cerevisiae deletion strains, locus YLR221C, strain rsa3, active compounds read low 1 | S. cerevisiae deletion strains, locus YLR258W, strain gsy2, active compounds read low 0.967 | S. cerevisiae deletion strains, locus YLR262C, strain YPT6 (second series), active compounds read low 0.905 | S. cerevisiae deletion strains, locus YLR262C, strain YPT6, active compounds read low 0.853 | S. cerevisiae deletion strains, locus YLR268W, strain sec22, active compounds read low 0.992 | S. cerevisiae deletion strains, locus YLR320W, strain mms22, active compounds read low 1.01 | S. cerevisiae deletion strains, locus YLR330W, strain CHS5, active compounds read low 0.979 | S. cerevisiae deletion strains, locus YLR342W, strain FKS1 (second series), active compounds read low 0.916 | S. cerevisiae deletion strains, locus YLR342W, strain FKS1, active compounds read low 0.978 | S. cerevisiae deletion strains, locus YLR357W, strain rsc2, active compounds read low 0.978 | S. cerevisiae deletion strains, locus YLR370C, strain arc18, active compounds read low 0.99 | S. cerevisiae deletion strains, locus YLR371W, strain rom2, active compounds read low 0.957 | S. cerevisiae deletion strains, locus YLR384C, strain iki3, active compounds read low 0.944 | S. cerevisiae deletion strains, locus YLR418C, strain cdc73, active compounds read low 1.04 | S. cerevisiae deletion strains, locus YML016C, strain PPZ1, active compounds read low 0.994 | S. cerevisiae deletion strains, locus YML032C, strain rad52, active compounds read low 0.957 | S. cerevisiae deletion strains, locus YML120C, strain ndi1, active compounds read low 0.988 | S. cerevisiae deletion strains, locus YML124C, strain tub3, active compounds read low 0.981 | S. cerevisiae deletion strains, locus YMR058W, strain fet3, active compounds read low 0.977 | S. cerevisiae deletion strains, locus YMR078C, strain ctf18, active compounds read low 0.972 | S. cerevisiae deletion strains, locus YMR125W, strain sto1, active compounds read low 0.923 | S. cerevisiae deletion strains, locus YMR129W, active compounds read low 0.978 | S. cerevisiae deletion strains, locus YMR205C, strain PFK2, active compounds read low 0.965 | S. cerevisiae deletion strains, locus YMR223W, strain ubp8, active compounds read low 0.979 | S. cerevisiae deletion strains, locus YMR231W, strain pep5, active compounds read low 0.963 | S. cerevisiae deletion strains, locus YMR263W, strain SAP30, active compounds read low 1.01 | S. cerevisiae deletion strains, locus YMR307W, strain GAS1, active compounds read low 1.02 | S. cerevisiae deletion strains, locus YNL067W, strain RPL9B, active compounds read low 1.02 | S. cerevisiae deletion strains, locus YNL071W, strain lat1, active compounds read low 1 | S. cerevisiae deletion strains, locus YNL128W, strain TEP1, active compounds read low 1.01 | S. cerevisiae deletion strains, locus YNL153C, strain GIM3, active compounds read low 1.03 | S. cerevisiae deletion strains, locus YNL183C, strain NPR1, active compounds read low 0.929 | S. cerevisiae deletion strains, locus YNL209W, strain ssb2, active compounds read low 0.976 | S. cerevisiae deletion strains, locus YNL233W, strain BNI4, active compounds read low 1.03 | S. cerevisiae deletion strains, locus YNL248C, strain rpa49, active compounds read low 0.914 | S. cerevisiae deletion strains, locus YNL250W, strain rad50, active compounds read low 0.963 | S. cerevisiae deletion strains, locus YNL271C, strain bni1, active compounds read low 0.98 | S. cerevisiae deletion strains, locus YNL298W, strain CLA4, active compounds read low 0.978 | S. cerevisiae deletion strains, locus YNL307C, strain MCK1, active compounds read low 0.961 | S. cerevisiae deletion strains, locus YNL322C, strain KRE1 (second series), active compounds read low 0.969 | S. cerevisiae deletion strains, locus YNL322C, strain KRE1, active compounds read low 0.989 | S. cerevisiae deletion strains, locus YNR049C, strain mso1, active compounds read low 0.97 | S. cerevisiae deletion strains, locus YNR052C, strain pop2, active compounds read low 0.995 | S. cerevisiae deletion strains, locus YOL006C, strain TOP1, active compounds read low 1.06 | S. cerevisiae deletion strains, locus YOL012C, strain htz1 1.08 | S. cerevisiae deletion strains, locus YOL147C, strain pex11, active compounds read low 0.99 | S. cerevisiae deletion strains, locus YOR001W, strain rrp6, active compounds read low 0.952 | S. cerevisiae deletion strains, locus YOR061W, strain CKA2, active compounds read low 0.99 | S. cerevisiae deletion strains, locus YOR069W, strain VPS5, active compounds read low 0.974 | S. cerevisiae deletion strains, locus YOR070C, strain gyp1, active compounds read low 0.991 | S. cerevisiae deletion strains, locus YOR080W, strain dia2, active compounds read low 0.959 | S. cerevisiae deletion strains, locus YOR083W, strain WHI5, active compounds read low 0.976 | S. cerevisiae deletion strains, locus YOR106W, strain vam3, active compounds read low 0.941 | S. cerevisiae deletion strains, locus YOR136W, strain idh2, active compounds read low 0.993 | S. cerevisiae deletion strains, locus YOR144C, strain elg1, active compounds read low 0.991 | S. cerevisiae deletion strains, locus YOR184W, strain ser1, active compounds read low 0.949 | S. cerevisiae deletion strains, locus YOR231W, strain MKK1, active compounds read low 0.984 | S. cerevisiae deletion strains, locus YOR265W, strain rbl2, active compounds read low 0.976 | S. cerevisiae deletion strains, locus YOR270C, strain vph1, active compounds read low 0.912 | S. cerevisiae deletion strains, locus YOR290C, strain snf2, active compounds read low 0.996 | S. cerevisiae deletion strains, locus YOR316C, strain cot1, active compounds read low 0.981 | S. cerevisiae deletion strains, locus YPL051W, strain arl3, active compounds read low 0.979 | S. cerevisiae deletion strains, locus YPL055C, strain LGE1, active compounds read low 1.02 | S. cerevisiae deletion strains, locus YPL078C, strain atp4, active compounds read low 0.937 | S. cerevisiae deletion strains, locus YPL106C, strain sse1, active compounds read low 0.988 | S. cerevisiae deletion strains, locus YPL240C, strain hsp82, active compounds read low 0.97 | S. cerevisiae deletion strains, locus YPL241C, strain CIN2, active compounds read low 0.99 | S. cerevisiae deletion strains, locus YPL256C, strain CLN2, active compounds read low 0.996 | S. cerevisiae deletion strains, locus YPR119W, strain clb2, active compounds read low 0.99 | S. cerevisiae deletion strains, locus YPR141C, strain kar3, active compounds read low 0.977 | S. cerevisiae deletion strains, locus YPR163C, strain tif3, active compounds read low 0.985 | S. cerevisiae deletion strains, locus YPR167C, strain met16, active compounds read low 0.981 | S. cerevisiae deletion strains, strain wtn01, active compounds read low 0.98 | S. cerevisiae strains, strain wild type, active compounds read low 0.986
